Most compounds without a hit are left out; they make up all but 10% or so of the library.
HEK cytotox: kills HEK 293 cells. HEK 293 viability, ATP luminescence (CellTiter-Glo), 48-72 h. Potency, µM (top dose mostly 115 µM), without a hit: at the top dose activity change, negative = cytotoxicity, hits mostly inhibitors. 94,000 tested, 6.6% active; also: % is scaled to controls: 0 for no effect and ±100 for the full control effect; nearly all actives have a fitted effect of over 60% in size
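qHTS cytotoxicity; HEK 293, 250 cells/well; compound pinned; 48 or 72 hr, 37 degree Celsius, 5% CO2, 95% humidity; CellTiter-Glo, 10 min RT; luminescence (ATP).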
GPT2 inhibitor: inhibitors of human GPT2 alanine aminotransferase | Q8TD30 | AID 1671188 | Recombinant GPT2, coupled pyruvate oxidase/HRP Amplex Red fluorescence | Potency, µM (titrated, usually from 57.7 µM), for the others: at the top dose activity change, negative = inhibition, actives largely listed as inhibitors | 100,000 tested, 0.25% active; also: % is scaled to controls: 0 for no effect and ±100 for the full control effect; nearly all actives have a fitted effect of over 60% in size
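GPT2 10ng/uL, a-KG 250uM, L-Ala 2mM, HEPES pH7.5 + 0.0001% Tween; 30 min RT. Then Amplex mix (PO/HRP/ThPP), 30 min RT dark, fluorescence. AOA 50uM used as positive control.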
FLuc inh: blocks purified firefly luciferase enzyme activity. 76,000 tested, 2.5% active. P08659. purified P. pyralis luciferase, luminescence, biochemical. Potency, µM (series often up to 115 µM), hits mostly inhibitors; also: % is scaled to controls: 0 for no effect and ±100 for the full control effect; nearly all actives have a fitted effect of over 65% in size
Target sequence (P08659 whole entry, looked up): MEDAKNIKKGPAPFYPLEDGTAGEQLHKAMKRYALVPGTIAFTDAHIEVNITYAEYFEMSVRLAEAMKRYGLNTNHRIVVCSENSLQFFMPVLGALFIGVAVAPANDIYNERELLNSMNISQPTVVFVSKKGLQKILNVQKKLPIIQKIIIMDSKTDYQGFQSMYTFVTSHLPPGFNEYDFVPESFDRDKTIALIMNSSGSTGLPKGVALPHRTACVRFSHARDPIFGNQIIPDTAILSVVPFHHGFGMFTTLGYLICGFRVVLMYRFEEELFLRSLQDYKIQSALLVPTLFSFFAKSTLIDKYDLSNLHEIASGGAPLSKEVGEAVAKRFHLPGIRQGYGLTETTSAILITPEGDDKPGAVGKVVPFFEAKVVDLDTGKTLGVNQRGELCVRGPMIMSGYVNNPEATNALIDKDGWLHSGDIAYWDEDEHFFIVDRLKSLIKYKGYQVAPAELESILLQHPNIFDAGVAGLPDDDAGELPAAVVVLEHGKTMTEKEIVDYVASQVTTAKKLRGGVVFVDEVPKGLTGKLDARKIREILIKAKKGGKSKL
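Inhibitors were tested against purified firefly luciferase in a biochemical, low-substrate format (both substrates at 10uM) and luminescence measured with a CCD imager.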
3T3 cytotox: cytotoxic compounds in NIH 3T3 cells. NIH 3T3 viability, CellTiter-Glo ATP luminescence, 48-72 h. Potency, µM (titrated, usually from 96.7 µM), for the others: at the top dose activity change, negative = cytotoxicity, actives largely listed as inhibitors. 94,000 tested, 4.3% active; also: % is scaled to controls: 0 for no effect and ±100 for the full control effect; nearly all actives have a fitted effect of over 55% in size
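Cells were seeded at 400 per well, treated with pin-transferred compound, and kept 48 or 72 hr at 37 °C before CellTiter-Glo addition and luminescence imaging of cellular ATP.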
NPR1 antag: antagonists of human natriuretic peptide receptor Npr1; AID 1347048; P16066; HEK293 hNpr1 GloSensor cGMP, ANP-stimulated luminescence; Potency, µM (doses to about 46.3 µM), inactives show at the top dose activity change, negative = inhibition, hits mostly inhibitors; 76,000 tested, 1.6% active; calls by dose curve; also: % is scaled to controls: 0 for no effect and ±100 for the full control effect; nearly all actives have a fitted effect of over 60% in size
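HEK293 cells stably expressing human Npr1 and cGMP GloSensor pGS-40F, loaded 2 h with 2% GloSensor reagent, given compound 30 min at room temperature. Luminescence read before and 20 min after 0.1 nM hNppA.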
NPR1 antag cnf: hNpr1 antagonism, confirmation assay | Potency, µM (doses to about 57.6 µM), for inactives: top-dose activity change, negative = inhibition, most hits filed as inhibitors | 1,400 tested, 76% active | AID 1347044 | HEK293 hNpr1 cGMP GloSensor luminescence, ANP-stimulated | shares compounds with NPR1 antag; calls by dose curve; also: nearly all actives have a fitted effect of over 70% in size
Npr2 selectivity: antagonizes human Npr2, subtype selectivity check; shares compounds with NPR1 antag; HEK293 hNpr2 GloSensor cGMP luminescence, CNP-stimulated; Potency, µM (series often up to 57.6 µM), inactives show at the top dose activity change, negative = inhibition, usual class: inhibitors; 1,400 tested, 67% active; calls by dose curve; also: nearly all actives have a fitted effect of over 70% in size
FLuc counter: inhibits firefly luciferase, false Npr1 antagonist flag; Potency, µM (top dose mostly 57.6 µM), inactives show at the top dose activity change, negative = inhibition, actives largely listed as inhibitors; purified FLuc enzyme, luminescence, Km substrate; 1,400 tested, 0.7% active; shares compounds with NPR1 antag; also: 0% is about no effect
GloSensor cGMP: counter-screen for Npr1 antagonists: GloSensor control cell line; Potency, µM (highest dose often 57.6 µM), inactives show at the highest dose activity change, negative = inhibition, hits mostly inhibitors; shares compounds with NPR1 antag; 1,400 tested, 69% active; HEK293 GloSensor cGMP, SNP-stimulated, luminescence; calls by dose curve; also: % is scaled to controls: 0 for no effect and ±100 for the full control effect; nearly all actives have a fitted effect of over 70% in size
* = called active by the depositor; i = inactive; ? = inconclusive; . = no result shown; [ ] = dose if it differs, or a comment. Unless noted, calls follow the shape of the dose curve; as a rule, active = well fitted curve in the direction sought with a large enough effect; inconclusive = small, poorly fitted or top-dose-only effect, or another doubt; inactive = no such curve, though single readings can be large; an effect the other way counts as inactive or inconclusive. Potency is read from the fitted curve at half-maximal effect.

SMILES | HEK cytotox | GPT2 inhibitor | FLuc inh | 3T3 cytotox | NPR1 antag | NPR1 antag cnf | Npr2 selectivity | FLuc counter | GloSensor cGMP
CN(C)C(=O)C1CCCN(c2nccc(Nc3ccccc3F)n2)C1 (centres undefined) | ? | i | . | ? | . | . | . | . | .
CC(C)CCNC(=O)c1cnc2c(c1)N([S+](=O)([O-])c1cccnc1)CCC2 | 0.3%[172 µM] | -5.9%[88.5 µM] | i | ? | 0.0%[70.6 µM] | . | . | . | .
Cc1noc(C)c1[S+](=O)([O-])N1CCc2nc(C(C)C)nc(-c3ccc(O)cc3)c2C1 | ? | i | i | ? | -3.9% | -23.7% | ? | 1.2%[86.2 µM] | 8.5%
COCCN1C(=O)c2cccn2CC1CNC(=O)c1ccc(Cn2ccnc2)o1 (centres undefined) | -21.7% | -9.5% | i | -11.0% | -6.2% | . | . | . | .
COc1ccc(C(=O)Nc2ccc(-c3noc([C@@H]4CCCN4Cc4ccc(F)c(F)c4)n3)cn2)cc1 | ? | -7.3% | i | ? | 10µM* | 7.69µM* | 9.68µM* | -16.0% | 8.62µM*
Cc1ccc(NC(=O)CCNc2cnc3cnccn23)cc1F | -15.1% | ? | i | -15.6% | -13.0% | . | . | . | .
COc1ccc(N2CCN(c3nc(C(=O)NCc4cccc(C)c4)cs3)CC2)cc1 | 17.8µM* | ? | i | ? | 15.8µM* | 15.3µM* | 15.3µM* | 4.6% | 12.2µM*
COc1cccc(-c2noc(CC3CCN(C(=O)c4ccc(F)c(F)c4)CC3)n2)c1 | ? | i | i | ? | 6.31µM* | 4.85µM* | 9.68µM* | 0.1% | 6.11µM*
CCc1noc(-c2cn(C3CCCN(C(=O)c4ccc(Cl)s4)C3)nn2)n1 (centres undefined) | -29.1% | 2.2% | i | ? | -20.5% | . | . | . | .
O=C(c1ccc2nnc(-c3cncc(Cl)c3)n2c1)N1CCC(c2ccccc2)CC1 | ? | i | . | ? | . | . | . | . | .
O=C(Nc1ccc2c(N3CCCCC3)ncnc2c1)c1ccc(F)c(F)c1 | -29.7% | -9.2% | i | -12.4% | 1.7% | . | . | . | .
COc1cccc(-c2noc(CC3CCN(C(=O)c4ccc(C(C)C)cc4)CC3)n2)c1 | 35.5µM* | 0.3% | i | ? | 10µM* | 13.7µM* | 17.2µM* | -4.7% | 13.7µM*
Cc1noc(-c2ccc(OC3CN(C(=O)NCc4ccc(F)cc4)C3)cc2)n1 | ? | i | i | ? | 12.6µM* | 27.3µM* | ? | -0.7% | 24.3µM*
O=C(NCc1ccccc1C(F)(F)F)c1cc2c(s1)CCN(C(=O)c1ccccc1)C2 | -6.2% | -18.1% | i | -6.6% | -24.3% | . | . | . | .
COc1cccc(CNC(=O)N2c3ccccc3CC2c2nc(C(C)C)no2)c1 (centres undefined) | ? | -7.5% | i | ? | 2.7% | . | . | . | .
O=C(O)c1cccc(-c2ncccn2)c1 | 4.6%[230 µM] | -11.5%[88.5 µM] | . | 2.9%[174 µM] | . | . | . | . | .
Cc1nn2c(c1-c1cccnc1N1CCOCC1)N(CCc1ccccc1)CCC2 | 25.1µM* | i | i | ? | 3.98µM* | 35.3µM* | 31.4µM* | -6.0%[86.2 µM] | ?
C=CCNC(=O)c1cnn2cc(C)ccc12 | -6.2%[230 µM] | i | ? | -25.1%[174 µM] | 0.0%[70.6 µM] | . | . | . | .
O=C(c1cc(F)ccc1Cl)N1CCC(Cc2nc(-c3ccc(F)cc3)no2)CC1 | ? | i | i | ? | 7.08µM* | 9.68µM* | 10.9µM* | 0.1% | 8.62µM*
COc1ccc(CCCN2C(=O)O[C@@H]3CN(c4cc(OC)ncn4)C[C@@H]32)cc1 | ? | -10.1% | i | ? | 12.6µM* | 24.3µM* | 21.7µM* | -0.8% | 21.7µM*
COCc1cc(N2CCc3onc(-c4cccc5ccccc45)c3C2)ncn1 | 35.5µM* | i | i | ? | 12.6µM* | 21.7µM* | ? | -0.3% | 24.3µM*
Cc1nn2c(c1-c1ccccc1-c1ccccc1)N(C(=O)C1CCOCC1)CCC2 | -10.3%[172 µM] | 0.1%[88.5 µM] | i | ? | 2.7%[70.6 µM] | . | . | . | .
CC(=O)N1CCN(C(=O)c2cc(-c3ccccc3C(F)(F)F)nc3c2cnn3C)CC1 | 1.0% | . | . | -14.0% | . | . | . | . | .
c1ccc(-c2cc3c(ccn3Cc3ccncc3)c(N3CCOCC3)n2)cc1 | ? | ? | i | ? | -7.8%[70.6 µM] | . | . | . | .
CN1CCC(OC2CCN(C(=O)c3ccc(F)cc3)CC2)CC1 | -20.9% | i | i | -16.8% | -1.1% | . | . | . | .
SMILES | HEK cytotox | GPT2 inhibitor | FLuc inh | 3T3 cytotox | NPR1 antag | NPR1 antag cnf | Npr2 selectivity | FLuc counter | GloSensor cGMP
CCOc1ccc(C(=O)N2CCC(Cc3nc(-c4ccc(F)cc4)no3)CC2)cc1OCC | ? | -3.2% | i | 39.8µM* | 3.98µM* | 3.85µM* | 6.11µM* | 2.5% | 4.85µM*
O=C(O)c1cc(-c2ccncc2)cc(S(=O)(=O)N2CCCCCC2)c1 | 1.3% | 2.6% | i | -19.7% | 3.3% | . | . | . | .
O=C(C1CCCN([S+](=O)([O-])c2cccs2)C1)N1CCC(c2ccccc2)CC1 (centres undefined) | ? | 4.3% | . | ? | . | . | . | . | .
COc1ccc(-c2noc(CC3CCN(C(=O)c4cc(Cl)ccc4OC)CC3)n2)cc1 | 31.6µM* | i | i | ? | -28.9% | 21.7µM* | 24.3µM* | -5.2% | 21.7µM*
COc1cc(Cl)ccc1C(=O)N1CCC(Cc2nc(-c3ccc(F)cc3)no2)CC1 | ? | i | i | 11.2µM* | 5.62µM* | 4.85µM* | 6.11µM* | 0.8% | 6.85µM*
O=C(NCCc1cccs1)C1CCN(C(=O)c2ncn3c2COC(c2ccc(F)cc2)C3)CC1 (centres undefined) | -2.1% | -4.7% | i | i | -1.9% | . | . | . | .
Cc1nc2ccccn2c1C(=O)NC(C)c1cnn(-c2ccccn2)c1C (centres undefined) | ? | i | i | ? | 4.47µM* | 6.11µM* | 9.68µM* | 6.5% | 4.85µM*
O=C(COc1ccccc1)N1CCN(C(=O)c2nnn3c2COC(c2ccc(Cl)cc2)C3)CC1 (centres undefined) | 25.1µM* | i | i | ? | 11.2µM* | 21.7µM* | 21.7µM* | -0.7% | 19.3µM*

Assay outcomes deposited in PubChem by National Center for Advancing Translational Sciences (NCATS).
